The target in test [1] is Androgen receptor (Homo sapiens) (UniProt P10275). Briefly: qHTS assay to identify small molecule antagonists of the androgen receptor (AR) signaling pathway using the MDA cell line in the presence of 0.5 nM R1881 (AID 1259243). Also: nearly all actives have a fitted effect of over 50% in size. Also: potency is read from the fitted curve at half-maximal effect. The procedure, abridged:
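MDA-kb2 human breast carcinoma cells carrying an MMTV-luciferase reporter (AR- and GR-responsive) were plated, rested 5 hr at 37C, dosed with compounds, then stimulated with 0.5 nM R1881 (final) for 16 hr; luminescence was read after ONE-Glo.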
For orientation: Quantitative high-throughput screening tests each substance at several concentrations.

The target of test [2] is Estrogen receptor (Homo sapiens) (UniProt P03372). Kind of test: qHTS assay to identify small molecule antagonists of the estrogen receptor alpha (ER-alpha) signaling pathway using the BG1 cell line in the presence of 0.1 nM 17-beta-estradiol (AID 1259244). Also: nearly all actives have a fitted effect of over 50% in size. Also: potency is read from the fitted curve at half-maximal effect. An outline of the steps:
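VM7Luc4E2 cells (endogenous full-length ER-alpha, stable 4xERE-luciferase) were grown 5 days in phenol red-free medium with charcoal-stripped FBS, then exposed 22 h at 37C to compounds plus 0.1 nM (final) 17beta-estradiol; ONE-Glo luminescence read-out.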

Test [3] in a line: qHTS assay to identify small molecule HDAC inhibitors (AID 1259364). Also: nearly all actives have a fitted effect of over 45% in size. Also: potency is read from the fitted curve at half-maximal effect. The procedure, abridged: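 Wild-type HCT-116 cells were plated overnight, exposed to compounds for 2 h at 37 °C, then given HDAC-Glo class I/II luminogenic reagent for 30 min at room temperature before luminescence was read.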
Test [4] can be described thus: qHTS assay to identify small molecule HDAC inhibitors - cell viability counter screen (AID 1259365). Also: series mostly up to about 92 µM; nearly all actives have a fitted effect of over 50% in size. An outline of the steps: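 Cytotoxicity was gauged in wild-type HCT-116 cells after a brief 2hr treatment with DMSO-dissolved compounds at 37C and 5% CO2, using CellTiter-Glo luminescence developed for 30min at room temperature.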
Test [5] in a line: qHTS assay to identify small molecule agonists of the sonic hedgehog signaling (Shh) pathway - cell viability counter screen (AID 1259366). Also: nearly all actives have a fitted effect of over 50% in size. Also: potency is read from the fitted curve at half-maximal effect. The procedure, abridged:
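Stable Gli1-Luc NIH/3T3 clone, 2,000 cells/well. Compound exposure 24hr at 37C. Read-out: CellTiter-Fluor fluorescence.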

Test [6] in a line: qHTS assay to identify small molecule antagonists of the sonic hedgehog signaling (Shh) pathway - cell viability counter screen (AID 1259367). Also: nearly all actives have a fitted effect of over 55% in size. Also: potency is read from the fitted curve at half-maximal effect. An outline of the steps:
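Using CellTiter-Fluor, viability of Gli1-Luc reporter 3T3 cells is read by fluorescence in the wells used for the Shh luciferase assay. Treatment lasts 23 hr with conditioned medium, then reagent 1 hr at 37C.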

A short description of test [7]: qHTS assay to identify small molecule agonists of the sonic hedgehog signaling (Shh) pathway (AID 1259368; calls by dose curve; also: series mostly up to about 92 µM; nearly all actives have a fitted effect of over 15% in size). The procedure, abridged: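 NIH/3T3-derived 3T3Gli1-Luc cells carrying a stably integrated Gli1 response element–firefly luciferase reporter were plated, left 4 hr at 37 C, then given compounds in DMSO for 24 hr. Luminescence was read 30 min after adding luciferase reagent.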

A short description of test [8]: qHTS assay to identify small molecule antagonists of the sonic hedgehog signaling (Shh) pathway (AID 1259369; calls by dose curve; also: nearly all actives have a fitted effect of over 45% in size; also: potency is read from the fitted curve at half-maximal effect). An outline of the steps:
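NIH/3T3-derived 3T3Gli1-Luc cells with stably integrated Gli1-Luc reporter were preincubated 4hr at 37 C, then given compounds in DMSO plus Shh conditioned medium and incubated 24hr. Firefly luciferase luminescence read after 30min reagent at room temperature.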

Test [9] deals with Estrogen receptor beta (Homo sapiens) (UniProt Q92731). Briefly: qHTS assay to identify small molecule agonists of the estrogen receptor beta (ER-beta) signaling pathway (AID 1259377; active = well fitted activation curve with a large enough effect in the signal ratio in the repeat runs, not every such curve was filed as active; the % refers to the signal ratio). The procedure, abridged: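 Measured by fluorescence intensity from a B/G FRET beta-lactamase substrate (2 h, room temperature) in ER-beta-UAS-bla HEK293T cells treated with DMSO-dissolved compounds for 16 hr at 37C and 5% CO2.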
Chain of Estrogen receptor beta (Homo sapiens) (Q92731 whole entry, looked up): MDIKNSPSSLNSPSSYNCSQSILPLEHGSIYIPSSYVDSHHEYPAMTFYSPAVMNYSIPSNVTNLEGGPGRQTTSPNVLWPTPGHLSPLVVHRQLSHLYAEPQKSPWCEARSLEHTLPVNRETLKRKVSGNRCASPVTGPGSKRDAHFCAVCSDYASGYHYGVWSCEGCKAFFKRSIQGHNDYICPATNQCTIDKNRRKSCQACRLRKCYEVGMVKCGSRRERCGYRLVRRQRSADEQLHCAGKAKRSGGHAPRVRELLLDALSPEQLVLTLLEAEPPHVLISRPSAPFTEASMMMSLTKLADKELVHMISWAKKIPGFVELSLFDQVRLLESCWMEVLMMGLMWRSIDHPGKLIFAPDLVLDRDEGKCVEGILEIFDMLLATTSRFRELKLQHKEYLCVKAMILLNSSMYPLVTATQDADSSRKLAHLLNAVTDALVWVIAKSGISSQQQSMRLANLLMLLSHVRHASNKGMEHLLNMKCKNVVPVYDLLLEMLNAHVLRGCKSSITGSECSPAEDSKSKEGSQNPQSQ

The nature of test [10]: qHTS assay to identify small molecule phospholipidosis (PLD) inducers (AID 1259344; active = well fitted curve in the direction sought with a large enough effect; an effect the other way counts as inactive or inconclusive; also: potency is read from the fitted curve at half-maximal effect). The procedure, abridged: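 Fluorescent phospholipid staining (LipidTOX Red) measured by automated microscopy in fixed HepG2 cells after 24 h treatment; nuclei counterstained with Hoechst 33342; amiodarone as reference inducer.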

The text below walks through data of PubChem BioAssay (Tox21).

SMILES strings stand for the structures. Several values for one entry are separate records, joined by “and”; a condition that tells them apart may be missing. Equal entries are not always repeated. Inconclusive results are not listed. Activity calls are given as the source filed them. Unless noted, calls follow the shape of the dose curve; as a rule, active = well fitted curve in the direction sought with a large enough effect in the repeat runs; inconclusive = weak or mixed curves; inactive = no such curve, though single readings can be large; an effect the other way counts as inactive or inconclusive.

Chain of Estrogen receptor (Homo sapiens) (P03372 whole entry, looked up): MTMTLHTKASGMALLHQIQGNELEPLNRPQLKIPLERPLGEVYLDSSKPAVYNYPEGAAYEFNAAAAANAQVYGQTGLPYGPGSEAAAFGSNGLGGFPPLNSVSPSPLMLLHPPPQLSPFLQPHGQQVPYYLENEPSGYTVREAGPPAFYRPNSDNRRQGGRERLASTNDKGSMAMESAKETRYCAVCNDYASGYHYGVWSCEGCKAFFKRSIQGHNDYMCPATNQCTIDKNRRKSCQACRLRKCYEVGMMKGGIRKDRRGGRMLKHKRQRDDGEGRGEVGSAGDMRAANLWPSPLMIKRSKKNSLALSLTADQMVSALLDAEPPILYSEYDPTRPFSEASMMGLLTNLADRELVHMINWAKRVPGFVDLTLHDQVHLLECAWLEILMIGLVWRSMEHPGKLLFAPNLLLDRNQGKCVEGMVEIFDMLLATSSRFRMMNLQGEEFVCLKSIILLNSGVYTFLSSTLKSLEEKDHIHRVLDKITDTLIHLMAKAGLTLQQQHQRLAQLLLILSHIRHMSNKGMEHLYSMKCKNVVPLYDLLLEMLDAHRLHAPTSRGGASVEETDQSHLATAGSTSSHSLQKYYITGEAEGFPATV
Chain of Androgen receptor (Homo sapiens) (P10275 whole entry, looked up): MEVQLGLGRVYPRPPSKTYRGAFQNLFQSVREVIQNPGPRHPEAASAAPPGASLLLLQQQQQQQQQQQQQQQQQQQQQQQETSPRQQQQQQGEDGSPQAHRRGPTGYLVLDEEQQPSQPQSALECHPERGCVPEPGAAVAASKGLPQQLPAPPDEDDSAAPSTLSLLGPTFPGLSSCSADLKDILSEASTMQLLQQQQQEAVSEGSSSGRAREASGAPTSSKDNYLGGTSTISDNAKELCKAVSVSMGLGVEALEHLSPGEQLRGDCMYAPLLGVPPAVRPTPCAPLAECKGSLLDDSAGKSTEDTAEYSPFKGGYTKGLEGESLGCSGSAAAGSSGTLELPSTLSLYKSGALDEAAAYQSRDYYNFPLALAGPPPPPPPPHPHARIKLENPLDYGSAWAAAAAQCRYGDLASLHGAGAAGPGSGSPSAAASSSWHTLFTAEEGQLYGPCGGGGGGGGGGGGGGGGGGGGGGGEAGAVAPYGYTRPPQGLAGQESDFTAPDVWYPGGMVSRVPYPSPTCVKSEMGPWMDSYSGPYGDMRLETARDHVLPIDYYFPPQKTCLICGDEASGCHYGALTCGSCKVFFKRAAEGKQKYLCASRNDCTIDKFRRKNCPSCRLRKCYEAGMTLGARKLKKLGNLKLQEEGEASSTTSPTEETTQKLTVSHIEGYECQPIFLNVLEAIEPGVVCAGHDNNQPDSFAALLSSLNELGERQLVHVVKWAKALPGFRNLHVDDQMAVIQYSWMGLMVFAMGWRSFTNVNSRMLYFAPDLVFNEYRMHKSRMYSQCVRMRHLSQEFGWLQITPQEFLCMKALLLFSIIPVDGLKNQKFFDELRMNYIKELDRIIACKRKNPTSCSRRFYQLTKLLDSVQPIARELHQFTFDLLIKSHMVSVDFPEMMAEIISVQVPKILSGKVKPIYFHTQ

`Nc1ccccc1C(=O)Oc1ccc2ccccc2c1`: the Potency result in [1], in test [2], in test [4], in [5], in test [6] and in test [7] was “inactive” each time. For the same compound, the Potency in test [3] was 8.63 µM (active).
Turning to `CC(=O)c1ccc(-c2ccccc2)cc1`, the results for the Potency in [1] and in test [3] were 19.3 µM (active) and 24.3 µM (active), respectively. The Potency result in [2], in test [4], in test [5], in test [6], in [7] and in [8] was “inactive” throughout.
As for `CCOC(=O)CC(=O)CCl`, in test [1], the Potency was 30.6 µM (active). The Potency result in test [2], in test [3], in test [4], in test [5], in test [6] and in test [7] was “inactive” each time. Besides, in test [8], the Potency result is “inactive”.
Consider `Nc1ccc([N+](=O)[O-])cc1Cl`, for which, in [1], the Potency is 24.3 µM (active). The Potency result in test [2], in test [3], in test [4], in test [5], in test [6] and in [7] was “inactive” throughout. Also, the Potency entry in test [8] was “inactive”.
As to `CC1(C)CN=C(NN=C(/C=C/c2ccc(C(F)(F)F)cc2)/C=C/c2ccc(C(F)(F)F)cc2)NC1`, the Potency is 17.2 µM (active) in test [1]; 48.6 µM (active) in [2]; 19.3 µM (active) in [5]; 17.2 µM (active) in test [6]; 6.86 µM (active) in [8]. For the same compound, the Potency result in test [3], in [4] and in test [7] was “inactive” in each case.
`CC(Cl)CN(C)C` (stereo not drawn): the Potency result in test [1], in test [2], in [3], in test [4], in test [5] and in [6] was “inactive” in each case. Also, in [7], the Potency entry was “inactive”.
In the case of `O=C(CCl)Nc1ccccc1`, the Potency is 48.6 µM (active) in test [1], 61.1 µM (active) in test [2], 12.2 µM (active) in test [5] and 27.3 µM (active) in test [6]. Also, the Potency entry in [3], in test [4], in [7], in test [8] and in test [9] was “inactive” throughout.
`CCOP(=S)(OCC)SCS(=O)(=O)CC`: the Potency entry in test [1], in test [2], in [3], in test [4], in test [5] and in test [6] was “inactive” each time. In addition, the Potency entry in [7], in test [8] and in [9] was “inactive” in each case.
On to `N#CCCSCCC#N`, for which the Potency result in test [1], in test [2], in [3], in test [4], in test [5] and in test [6] was “inactive” throughout. Besides, the Potency entry in test [7] and in test [8] was “inactive” in each case.
`C[C@@H]1O[C@@H](O[C@H]2C[C@@H](O)[C@]3(CO)[C@H]4[C@H](O)C[C@]5(C)[C@@H](C6=CC(=O)OC6)CC[C@]5(O)[C@@H]4CC[C@]3(O)C2)[C@H](O)[C@H](O)[C@H]1O`: the Potency entry in [1], in test [2], in test [10], in test [3], in test [4] and in test [5] was “inactive” throughout. The Potency result in test [6], in test [7] and in test [8] was “inactive” in each case.
With `COP(=O)(CCC(=O)NCO)OC`, the Potency result in test [1], in [2], in test [3], in test [4], in test [5] and in test [6] was “inactive” in each case. Also, the Potency entry in test [7] and in test [8] was “inactive” in each case.
As for `C[C@H]1O[C@@H](O[C@H]2[C@@H](O)C[C@H](O[C@H]3[C@@H](O)C[C@H](O[C@H]4CC[C@@]5(C)[C@H](CC[C@@H]6[C@@H]5CC[C@]5(C)[C@@H](C7=CC(=O)OC7)CC[C@]65O)C4)O[C@@H]3C)O[C@@H]2C)C[C@H](O)[C@@H]1O`, the Potency result in [1], in test [2], in [3], in test [5], in test [6] and in test [7] was “inactive” in each case. Besides, the Potency entry in test [8] was “inactive”. Further, the Potency in test [10] is 2 µM (active).
For `Cc1ccc(CCl)cc1`, the Potency result in [1], in test [2], in [3], in test [4], in test [5] and in [6] was “inactive” each time. The Potency result in [7], in test [8] and in [9] was “inactive” in each case.
As to `CC(C)CBr`, the Potency result in [1], in test [2], in test [3], in test [4], in test [5] and in test [6] was “inactive” throughout. For the same compound, the Potency entry in test [7], in [8] and in [9] was “inactive” each time.
As to `CN(CCCC(O)c1cccnc1)N=O` (stereo not drawn), the Potency result in [1], in test [2], in [3], in test [4], in [5] and in [6] was “inactive” throughout. Besides, the Potency result in [7], in test [8] and in test [9] was “inactive” each time.
For the compound `O=C(Cl)c1ccc(Cl)cc1`, the Potency result in test [1], in test [2], in test [3], in [4], in test [5] and in test [6] was “inactive” throughout. For the same compound, the Potency entry in test [7] and in test [8] was “inactive” throughout.
Regarding `ClC1=C(Cl)C2(Cl)C3C(Cl)C(Cl)CC3C1(Cl)C2(Cl)Cl` (stereo not drawn), the Potency is 60.9 µM (active) and 48.6 µM (active) in [1]; 43.1 µM (active) and 61.1 µM (active) in test [5]. Also, the Potency entry in test [2], in test [3], in [4], in [6], in [7] and in test [8] was “inactive” in each case.
In the case of `O=C(NC(=O)c1c(F)cccc1F)Nc1cc(Cl)c(OC(F)(F)C(F)F)c(Cl)c1`, the Potency entry in [1], in test [2], in test [3], in test [4], in test [5] and in test [6] was “inactive” throughout. Also, the Potency entry in test [7] and in [8] was “inactive” throughout.
As to `CCOC(=O)C1(c2ccccc2)CCN(CCC(C#N)(c2ccccc2)c2ccccc2)CC1`, in [1], the Potency was 29.8 µM (active). Moreover, the Potency result in test [2], in [10], in test [3], in [4], in test [5] and in test [6] was “inactive” throughout. In addition, the Potency entry in test [7] and in [9] was “inactive” in each case.
In the case of `N#C/C=C/c1ccccc1`, the Potency result in test [1], in test [2], in test [3], in test [4], in test [5] and in test [6] was “inactive” each time. The Potency entry in test [7] and in [8] was “inactive” each time.
As to `CC(=O)C(Cl)(Cl)Cl`, the Potency in test [1] is 9.35 µM (active); in test [2], 11.8 µM (active); in test [5] it was 20.9 µM (active); in test [6], 16.6 µM (active); in test [8], 5.9 µM (active). For the same compound, the Potency entry in test [3], in test [4] and in test [7] was “inactive” throughout.
